# From PubChem BioAssay
# Sa RN4220 lethal – growth inhibition of S. aureus RN4220, primary screen, OD600; 16 h; inhibition, % (no concentration beside the values); hit rate 0.33% among 330,000; in the data active means inhibition above about 85%;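 further: plate controls were untreated cells for no effect and reference antibiotic for full effect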
# SSB-PriA inh – inhibitors of Klebsiella pneumoniae PriA binding to SSB C-terminal tail, primary screen, biochemical, AlphaScreen. AlphaScreen SSBct-PriA binding, biotinylated peptide. inhibition, % at 33 µM. hit rate 0.6% among 430,000; in the data active means inhibition mostly above about 37%, no sharp cut-off; inactive means mostly below about 20%;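 further: plate controls were negative control peptide for no effect and reference peptide for full effect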
# ugtP null kill – growth inhibition of ugtP-null S. aureus, primary screen, RN4220 ugtP deletion, OD600; 16 h; growth inhibition, % (concentration not given with the values); hit rate 0.54% among 330,000; AID 1259309, 2017; in the data active means growth inhibition above about 68%;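 further: plate controls were untreated wells for no effect and antibiotic for full effect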
# Mtb hypoxia rep – PubChem AID 1159583 | M. tuberculosis hypoxia-regulated fluorescent reporter, fluorescence | fluorescence inhibition, % (test concentration not listed) | hit rate 0.1% among 300,000; in the data active means fluorescence inhibition mostly above about 23%, no sharp cut-off; inactive means mostly below about 17%
# CCHF vOTU inh – CCHFV vOTU protease inhibitors, primary screen, biochemical, Pep-AMC substrate, fluorescence. Crimean-Congo hemorrhagic fever virus L polyprotein viral ovarian tumor (vOTU) protease …. inhibition, % at 11.5 µM. hit rate 0.55% among 370,000; in the data active means inhibition above about 30%; further: 0% = vehicle wells with enzyme and 100% = no enzyme wells
# Starred values were filed as active, the others as inactive; / = no result shown; + = active, no number. Most compounds without a hit are left out; they make up all but 1.4% or so of the library.
SMILES,Sa RN4220 lethal,SSB-PriA inh,ugtP null kill,Mtb hypoxia rep,CCHF vOTU inh
COC(=O)C1CN(C#N)N(c2ccc(Cl)cc2)C12c1ccccc1-c1ccccc12 (centres undefined),90*,24,96*,11,/
CC(C)C[C@@H]1CN=C(N)N1C[C@@H]1CCCN1C[C@@H](C(C)C)N1C[C@@H](Cc2ccccc2)N(CCCC2CCCC2)C1=N,101*,9,101*,/,1
Cc1ccc([C@H](CNS(=O)(=O)c2ccc(OC(F)(F)F)cc2)OCCO)cc1,/,-12,/,/,/
O=C(Nc1nc(-c2ccccn2)cs1)c1ccc(S(=O)(=O)N2CCOCC2)cc1,/,114*,/,/,/
COCCCNC(=S)NNC(=O)c1ccccc1Br,3,-19,0,2,12
Cc1ccc(CS/C(Nc2ccccc2C)=C(\C#N)C(N)=O)c(C)c1,2,-2,95*,6,18
COc1ccc(NC(=S)Nc2ccc3nccnc3c2)cc1,2,77*,1,6,18
CC1CN(CC(=O)Nc2ccc3c(c2)OCCO3)CC(C)O1 (centres undefined),/,-9,/,/,/
NC1=NC[C@@H](CC2CCCCC2)N1CCc1cc(C(F)(F)F)cc(C(F)(F)F)c1,100*,-5,100*,/,/
CC(C)NC(=S)NN=Cc1ccc(C(C)(C)C)cc1,5,10,4,17,/
Cc1cc(C(=O)Nc2nc(-c3ccccn3)cs2)n(C)n1,/,118*,/,/,/
CSc1ccc(CN(C)CC(=O)Nc2ccc(C)cc2Br)cc1,8,1,90*,15,9
N#CSCc1ccc(O)c2ncccc12,/,111*,/,/,/
CC(C)(C)OC(=O)N1CCC(c2cc(C(N)=O)n[nH]2)CC1,/,39*,/,/,/
COc1ccc(C=NNC(=O)c2ccc(CN3c4cccc5cccc(c45)S3(=O)=O)cc2)cc1,1,-3,-2,7,/
Cc1ccc(C)c(S(=O)(=O)NN=C2CCCc3ccccc32)c1,-6,-11,0,/,/
O=C(Cc1ccccc1)Nc1cccc([N+](=O)[O-])c1,0,-1,-1,13,7
COc1ccc(CC(=O)NCCc2ccc3c(c2)CCCN3C)cc1,/,9,/,/,/
Brc1ccc2c(c1)C(c1cccnc1)=NNC(c1cccs1)=N2,1,53*,-7,-1,8
COc1cccc(N2CCN(C(=O)c3ccc(CS(=O)Cc4ccc(Cl)cc4)o3)CC2)c1 (centres undefined),-7,17,92*,3,-7
COC(=O)[C@@H]1C[C@@]2(O)[C@H](O)[C@H](O)[C@H](O)C[C@H]2N1Cc1cc(OC)cc(OC)c1,/,-2,/,/,17
CCN(CC)CCN(C(=O)c1ccc(S(=O)(=O)N2CCOCC2)cc1)c1nc2cc(OC)ccc2s1,/,-1,/,/,/
O=C1N/C(=N\NC(=O)c2ccncc2)CS1,/,7,/,/,/
CCc1ccc(S(=O)(=O)NCCOc2ccccc2)s1,/,-27,/,/,/
CCOc1ccc(NC(=O)CN(C)C(=O)c2cc(C)oc2C)cc1OCC,0,10,6,7,-3
SMILES,Sa RN4220 lethal,SSB-PriA inh,ugtP null kill,Mtb hypoxia rep,CCHF vOTU inh
COc1cc(C(=O)NNC(=O)CCOc2ccccc2C)cc(OC)c1OC,4,-8,7,5,5
O=C(NCc1ccncc1)c1ccc(Cn2cnc3ccccc32)o1,/,-6,/,/,/
Cc1ccc(S(=O)(=O)N2CCOCC2)cc1C(=O)OCC(=O)NC1CCCCC1,-4,-9,0,-1,13
CCCCCn1c(NS(=O)(=O)c2ccc(C)cc2)c(S(=O)(=O)c2ccc(C)cc2)c2nc3ccccc3nc21,/,67*,/,/,/
NCCCCC1NC(=O)c2cc([N+](=O)[O-])cc(I)c2SCC(C(=O)NCC(N)=O)NC(=O)CNC1=O (centres undefined),6,/,0,4,/
CCOC(=O)C1(Cc2ccccc2C)CCCN(C(=O)c2ccnn2C)C1 (centres undefined),11,-10,3,12,-1
O=C(Nc1cc(Cl)cc(Cl)c1)c1ccc(Cl)s1,/,-43,/,/,/
NC(=O)c1sc2nnc(-c3ccccc3)c(-c3ccccc3)c2c1N,2,-2,84*,5,-10
COc1ccccc1NC(=O)Cc1csc2nc(-c3ccc(F)cc3)cn12,/,1,/,/,/
CCc1cc(-c2n[nH]c(C)c2Oc2ccc(C(C)C)cc2)c(O)cc1O,86*,29,99*,14,15
O=C1NC(=S)/C(=C\c2ccc(-c3ccccc3Cl)o2)S1,97*,7,95*,3,22
O=C(NCCC1=CCCCC1)C(=O)NCC(c1cccs1)N1CCc2ccccc21 (centres undefined),/,-19,/,/,/
Nc1nnc(CCSc2ccccc2)o1,/,1,/,/,/
O=Cc1ccc(Sc2cccc3cccnc23)o1,/,104*,/,/,/
CN1CCN(c2ccc(C(=O)c3ccc(Br)cc3)cc2[N+](=O)[O-])CC1,0,43*,3,-5,18
CN1C=CC=C/C1=C(/C#N)c1nc2ccccc2[nH]1,/,-11,/,/,/
CCOC(=O)c1cnc(-n2nc(C)cc2C)[nH]c1=O,9,13,8,-5,8
CCn1c(O)c(N=NC(=O)c2ccc(CSc3nncn3C)cc2)c2ccccc21,5,-8,1,42*,0
Cc1ccc(NS(=O)(=O)c2ccc3c(c2)NC(=O)CCS3)c(Cl)c1,96*,8,90*,15,-11
CCOc1ccc(Cc2c(Cl)nc(N)nc2Cl)cc1,-2,-6,-2,-7,-9
Cc1nc(C)c(C(=O)N2CCN(c3ccc(-c4cccs4)nn3)CC2)s1,/,9,/,/,/
O=C(O)c1ccc(NN=Cc2ccc(-c3ccccc3)cc2)cc1,-1,2,36,10,/
O=C(Nc1nnc(C(F)(F)F)s1)c1ccc(Br)s1,84,-21,81*,10,16
CCOc1ccc(CC(N)=Nn2cnnc2)cc1,/,-11,/,/,/
COC(=O)Nc1ccc(S(=O)(=O)NCC(C)(O)c2cccs2)cc1 (centres undefined),/,5,/,/,/
SMILES,Sa RN4220 lethal,SSB-PriA inh,ugtP null kill,Mtb hypoxia rep,CCHF vOTU inh
CC(C)(C)c1ccc(Cn2ccc(-c3ccc4c(c3)OCO4)n2)cc1,5,-4,93*,1,10
Cn1cccc1Cc1nnc(SCC(=O)Nc2ccc3c(c2)OCO3)n1-c1ccc(Cl)cc1,/,87*,/,/,/
CCN(CC)c1ccc2nc3ccccc3[n+](CC)c2c1,/,42*,/,/,/
CN(N=Cc1ccc(Cl)cc1)c1ncc(Cl)cc1C(F)(F)F,-11,/,98*,8,/
CCc1cccc(NC(=O)CSc2nccn3nc(-c4ccccc4)cc23)c1,/,0,/,/,/
CSc1ccccc1NC(=O)c1ccc(-n2cncn2)nn1,/,-23,/,/,/
COc1ccc(OC)c(N)c1,-4,74*,-15,-2,3
CCN(CC)c1ccc(C(=S)NC2CCCCC2)cc1,90,4,+,-4,5
CCN1C(=Cc2sc(-c3ccccc3C)c[n+]2C)Sc2ccccc21,/,3,/,/,/
Cc1ccc(C=NNc2ncnc3nc[nH]c23)cc1,-2,-1,12,-1,/
O=C(CSCc1ccccc1)NCCn1ccnc1-c1ncccn1,/,42*,/,/,/
O=S(=O)(O)c1cc(O)c2c(O)c(N=Nc3cc(Cl)ccc3O)c(S(=O)(=O)O)cc2c1,0,58*,8,22,/
O=C(COC(=O)c1ccccc1O)NC1CCCc2ccccc21 (centres undefined),2,4,-3,33*,-9
